# Of roughly 7,900 targets only a part is listed; those with a hit were picked by preference. About 0.6% of all pairs of compound and target were hits. Unmarked numbers belong to inactive results.
# Assays:
# Assay in all cases: log2 fold change, soluble protein after heating vs DMSO (PISA); higher = thermal stabilisation; K562 cells, 10 uM, 30 min; active = over 0.2 and 3.5 SD of the protein, either way, in both replicates (recomputed)
# [1] = compound: COC1=CC=C(C=C1)CN2C=CC3=C2C=C(C=C3)C(=O)NO
# How it was run: (§1)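 K562 cells at 2×10^6 cells/mL were treated for 30 min with 10 μM compound, and aliquots were heated for 3 min over 48°C-58°C before pooling. Extraction used PBS with 0.5% NP-40 at 4°C, and soluble protein was the supernatant after 21,000xg for 90 min, measured by TMTpro 16plex LC-MS/MS with channel sums equalised. Thermal stability values, relative to control samples and from duplicates, are log2 fold changes.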
# [2] = compound: CON(C)C(=O)N1N=C(c2cc(F)ccc2F)S[C@@]1(CCCN)c1ccccc1 [filanesib]
# How it was run: as §1
# [3] = compound: CO[C@H]1C[C@@H]2CC[C@@H](C)[C@@](O)(O2)C(=O)C(=O)N2CCCC[C@H]2C(=O)O[C@H]([C@H](C)C[C@@H]2CC[C@H](n3cnnn3)[C@H](OC)C2)CC(=O)[C@H](C)/C=C(\C)[C@@H](O)[C@@H](OC)C(=O)[C@H](C)C[C@H](C)/C=C/C=C/C=C/1C [zotarolimus]
# How it was run: as §1
# [4] = compound: COc1cc(C(=O)O)ccc1NC(=O)[C@@H]1N[C@@H](CC(C)(C)C)[C@](C#N)(c2ccc(Cl)cc2F)[C@H]1c1cccc(Cl)c1F [idasanutlin]
# How it was run: as §1
# [5] = compound: COc1cc(Nc2ncc3c(n2)-c2ccc(Cl)cc2C(c2c(F)cccc2OC)=NC3)ccc1C(=O)O [alisertib]
# How it was run: as §1
# [6] = compound: COc1cc2nc(-c3cc(F)ccc3O)nc(N[C@@H]3CNC[C@H]3C(C)(C)O)c2cc1OC
# How it was run: as §1
# [7] = compound: COc1cc2ncnc(Nc3ccc(F)c(Cl)c3)c2cc1OCCCN1CCOCC1 [gefitinib]
# How it was run: as §1
# [8] = compound: COc1cccc2cc(-c3nc([C@H]4CC[C@H](C(=O)O)CC4)n4ncnc(N)c34)[nH]c12
# How it was run: as §1
# [9] = compound: CS(=O)(=O)CCNCc1ccc(-c2ccc3ncnc(Nc4ccc(OCc5cccc(F)c5)c(Cl)c4)c3c2)o1 [lapatinib]
# How it was run: as §1
# [10] = compound: CS(=O)(=O)N1CCN(Cc2cc3nc(-c4cccc5[nH]ncc45)nc(N4CCOCC4)c3s2)CC1 [pictilisib]
# How it was run: as §1
# [11] = compound: CS(=O)(=O)c1ccc(-c2cnc(N)c(C(=O)Nc3ccccc3)n2)cc1
# How it was run: as §1
# [12] = compound: C[C@@H](Oc1cc(-c2cnn(C3CCNCC3)c2)cnc1N)c1c(Cl)ccc(F)c1Cl [crizotinib]
# How it was run: as §1
# [13] = compound: C[C@@H]1COCCN1C2=NC(=NC(=C2)C3(CC3)S(=O)(=O)C)C4=C5C=CNC5=CC=C4
# How it was run: as §1
# [14] = compound: C[C@H](C1=CC=C(C=C1)C(=O)NC2=C3C=CNC3=NC=C2)N
# How it was run: as §1
# [15] = compound: C[C@H](Nc1ncnc2nc[nH]c12)c1cc2cccc(Cl)c2c(=O)n1-c1ccccc1 [duvelisib]
# How it was run: as §1
# [16] = compound: Cc1cc(Nc2cc(CN3CCOCC3)c3nc(C)c(Cc4ccc(Cl)cc4F)n3n2)n[nH]1 [gandotinib]
# How it was run: as §1
# [17] = compound: Cc1cc(Nc2cc(N3CCN(C)CC3)nc(Sc3ccc(NC(=O)C4CC4)cc3)n2)n[nH]1 [tozasertib]
# How it was run: as §1
# [18] = compound: Cc1cc(SCc2sc(-c3ccc(C(F)(F)F)cc3)nc2C)ccc1OCC(=O)O
# How it was run: as §1
# [19] = compound: Cc1ccc(-n2nc(C(C)(C)C)cc2NC(=O)Nc2ccc(OCCN3CCOCC3)c3ccccc23)cc1 [doramapimod]
# How it was run: as §1
# [20] = compound: Cc1ccc(C(=O)N(CCCN)[C@@H](c2nc3cc(Cl)ccc3c(=O)n2Cc2ccccc2)C(C)C)cc1 [ispinesib]
# How it was run: as §1
# Chain of UniProt O95602 (O95602 whole entry, looked up): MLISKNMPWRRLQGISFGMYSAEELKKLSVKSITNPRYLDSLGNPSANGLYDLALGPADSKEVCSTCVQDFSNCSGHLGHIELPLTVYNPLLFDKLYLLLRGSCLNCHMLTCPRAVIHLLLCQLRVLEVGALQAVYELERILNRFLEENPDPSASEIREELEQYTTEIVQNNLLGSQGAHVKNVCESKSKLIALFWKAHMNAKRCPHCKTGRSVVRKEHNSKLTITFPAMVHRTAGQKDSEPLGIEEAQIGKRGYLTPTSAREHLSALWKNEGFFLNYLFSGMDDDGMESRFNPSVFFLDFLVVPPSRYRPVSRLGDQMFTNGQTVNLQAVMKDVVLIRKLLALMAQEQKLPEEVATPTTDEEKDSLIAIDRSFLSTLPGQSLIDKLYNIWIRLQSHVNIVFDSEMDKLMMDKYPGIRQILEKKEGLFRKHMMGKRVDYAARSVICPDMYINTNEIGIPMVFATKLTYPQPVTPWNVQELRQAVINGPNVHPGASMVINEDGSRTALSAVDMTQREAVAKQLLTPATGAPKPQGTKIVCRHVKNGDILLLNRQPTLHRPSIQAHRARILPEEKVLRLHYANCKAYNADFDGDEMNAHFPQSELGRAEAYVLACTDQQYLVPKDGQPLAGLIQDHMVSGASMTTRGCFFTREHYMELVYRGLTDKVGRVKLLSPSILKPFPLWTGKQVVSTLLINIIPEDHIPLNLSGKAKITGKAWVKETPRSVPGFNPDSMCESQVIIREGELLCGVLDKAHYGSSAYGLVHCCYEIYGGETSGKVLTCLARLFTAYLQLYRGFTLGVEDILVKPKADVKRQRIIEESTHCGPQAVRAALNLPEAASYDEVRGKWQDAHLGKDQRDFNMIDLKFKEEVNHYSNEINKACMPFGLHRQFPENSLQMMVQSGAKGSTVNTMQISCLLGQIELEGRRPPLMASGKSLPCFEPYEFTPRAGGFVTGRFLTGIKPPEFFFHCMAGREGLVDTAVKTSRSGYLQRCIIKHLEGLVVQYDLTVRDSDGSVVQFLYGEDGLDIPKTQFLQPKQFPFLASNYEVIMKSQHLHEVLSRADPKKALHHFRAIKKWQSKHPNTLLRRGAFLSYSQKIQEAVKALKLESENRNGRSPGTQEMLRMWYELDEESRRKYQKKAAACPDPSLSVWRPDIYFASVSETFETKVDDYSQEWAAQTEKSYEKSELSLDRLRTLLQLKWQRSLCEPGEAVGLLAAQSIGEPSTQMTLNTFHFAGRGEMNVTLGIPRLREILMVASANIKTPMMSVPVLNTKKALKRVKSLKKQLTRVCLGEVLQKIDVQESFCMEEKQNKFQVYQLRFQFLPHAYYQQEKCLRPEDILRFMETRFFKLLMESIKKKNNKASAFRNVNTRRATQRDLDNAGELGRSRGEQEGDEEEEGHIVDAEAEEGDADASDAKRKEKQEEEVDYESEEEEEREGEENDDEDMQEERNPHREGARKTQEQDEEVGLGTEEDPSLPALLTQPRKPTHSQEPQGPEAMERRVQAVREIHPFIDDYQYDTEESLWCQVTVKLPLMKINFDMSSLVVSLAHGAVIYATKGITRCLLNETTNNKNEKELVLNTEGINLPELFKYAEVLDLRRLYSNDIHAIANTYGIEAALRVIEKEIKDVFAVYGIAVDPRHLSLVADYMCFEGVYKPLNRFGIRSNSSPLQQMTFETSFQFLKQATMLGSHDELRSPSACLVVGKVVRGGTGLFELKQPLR
# Chain of UniProt Q01970 (Q01970 whole entry, looked up): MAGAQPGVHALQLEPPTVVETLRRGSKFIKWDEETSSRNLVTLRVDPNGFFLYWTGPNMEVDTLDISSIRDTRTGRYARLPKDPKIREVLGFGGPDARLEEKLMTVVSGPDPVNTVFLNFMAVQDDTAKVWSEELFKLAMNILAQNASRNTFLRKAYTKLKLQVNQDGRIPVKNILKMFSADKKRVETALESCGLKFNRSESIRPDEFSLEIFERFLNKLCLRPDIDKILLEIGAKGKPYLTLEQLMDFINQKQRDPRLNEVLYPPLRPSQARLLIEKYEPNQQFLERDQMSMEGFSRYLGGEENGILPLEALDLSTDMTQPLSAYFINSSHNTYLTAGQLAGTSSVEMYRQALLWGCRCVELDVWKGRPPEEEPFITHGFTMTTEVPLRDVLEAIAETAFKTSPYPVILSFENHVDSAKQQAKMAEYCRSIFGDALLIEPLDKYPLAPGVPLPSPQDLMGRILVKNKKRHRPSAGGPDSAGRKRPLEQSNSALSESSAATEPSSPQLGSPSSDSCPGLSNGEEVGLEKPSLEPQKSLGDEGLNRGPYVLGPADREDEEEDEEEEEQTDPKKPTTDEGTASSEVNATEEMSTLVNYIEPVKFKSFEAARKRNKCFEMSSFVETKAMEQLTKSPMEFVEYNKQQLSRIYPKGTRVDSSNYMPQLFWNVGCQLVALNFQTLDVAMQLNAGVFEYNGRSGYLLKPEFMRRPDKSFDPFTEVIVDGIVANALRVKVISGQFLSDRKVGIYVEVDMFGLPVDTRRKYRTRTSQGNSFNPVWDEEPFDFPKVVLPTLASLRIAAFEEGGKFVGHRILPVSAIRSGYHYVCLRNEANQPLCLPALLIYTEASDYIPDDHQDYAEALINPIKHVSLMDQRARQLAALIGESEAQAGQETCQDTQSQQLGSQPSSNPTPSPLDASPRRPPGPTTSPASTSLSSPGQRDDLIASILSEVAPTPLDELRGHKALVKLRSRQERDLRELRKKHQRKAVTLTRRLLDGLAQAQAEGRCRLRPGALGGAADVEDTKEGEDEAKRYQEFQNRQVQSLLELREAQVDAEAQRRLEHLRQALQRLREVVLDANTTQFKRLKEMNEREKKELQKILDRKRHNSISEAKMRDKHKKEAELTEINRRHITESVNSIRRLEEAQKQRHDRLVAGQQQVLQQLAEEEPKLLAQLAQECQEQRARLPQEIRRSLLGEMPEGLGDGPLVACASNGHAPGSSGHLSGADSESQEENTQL
# Chain of UniProt O60925 (O60925 whole entry, looked up): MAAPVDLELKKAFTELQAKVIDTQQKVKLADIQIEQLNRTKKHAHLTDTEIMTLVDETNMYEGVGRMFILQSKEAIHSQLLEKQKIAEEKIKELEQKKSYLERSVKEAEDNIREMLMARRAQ
# Chain of UniProt Q8IZL8 (Q8IZL8 whole entry, looked up): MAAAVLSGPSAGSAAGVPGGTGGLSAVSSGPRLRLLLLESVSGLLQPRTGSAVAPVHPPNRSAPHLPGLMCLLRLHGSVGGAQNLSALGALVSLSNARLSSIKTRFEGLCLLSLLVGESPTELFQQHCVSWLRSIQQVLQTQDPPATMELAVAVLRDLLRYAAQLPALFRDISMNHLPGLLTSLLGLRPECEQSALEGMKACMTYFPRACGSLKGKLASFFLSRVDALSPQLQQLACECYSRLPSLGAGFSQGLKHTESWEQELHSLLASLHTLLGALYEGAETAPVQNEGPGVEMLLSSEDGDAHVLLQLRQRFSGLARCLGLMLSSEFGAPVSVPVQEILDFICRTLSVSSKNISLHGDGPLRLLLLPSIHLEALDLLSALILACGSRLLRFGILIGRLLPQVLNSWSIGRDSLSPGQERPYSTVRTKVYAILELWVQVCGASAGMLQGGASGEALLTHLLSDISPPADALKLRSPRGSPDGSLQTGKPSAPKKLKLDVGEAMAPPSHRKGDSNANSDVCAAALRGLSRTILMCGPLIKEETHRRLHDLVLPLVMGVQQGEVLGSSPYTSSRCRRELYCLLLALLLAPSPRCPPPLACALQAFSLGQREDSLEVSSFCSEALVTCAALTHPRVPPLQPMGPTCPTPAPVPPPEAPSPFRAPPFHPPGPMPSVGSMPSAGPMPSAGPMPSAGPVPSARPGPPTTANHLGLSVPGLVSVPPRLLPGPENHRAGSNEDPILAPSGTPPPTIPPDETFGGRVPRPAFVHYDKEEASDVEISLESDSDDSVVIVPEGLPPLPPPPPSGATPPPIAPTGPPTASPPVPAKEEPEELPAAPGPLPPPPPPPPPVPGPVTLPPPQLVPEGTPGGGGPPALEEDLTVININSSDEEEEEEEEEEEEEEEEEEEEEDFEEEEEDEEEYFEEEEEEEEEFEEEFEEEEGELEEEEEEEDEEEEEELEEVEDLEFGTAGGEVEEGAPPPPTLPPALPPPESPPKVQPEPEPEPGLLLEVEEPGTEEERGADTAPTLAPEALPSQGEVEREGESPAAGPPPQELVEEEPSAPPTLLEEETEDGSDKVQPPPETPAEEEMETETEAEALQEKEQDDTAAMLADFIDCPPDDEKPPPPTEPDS
# Chain of UniProt Q8N5Y8 (Q8N5Y8 whole entry, looked up): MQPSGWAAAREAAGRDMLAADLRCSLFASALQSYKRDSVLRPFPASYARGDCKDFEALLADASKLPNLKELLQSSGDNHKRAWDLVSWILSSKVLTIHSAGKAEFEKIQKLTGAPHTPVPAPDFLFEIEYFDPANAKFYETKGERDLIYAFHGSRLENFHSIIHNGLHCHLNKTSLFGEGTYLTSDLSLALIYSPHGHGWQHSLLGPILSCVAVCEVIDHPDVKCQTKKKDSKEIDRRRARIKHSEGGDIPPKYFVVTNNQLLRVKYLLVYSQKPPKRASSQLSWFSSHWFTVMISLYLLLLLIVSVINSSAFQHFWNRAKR
# Chain of UniProt Q8WWY3 (Q8WWY3 whole entry, looked up): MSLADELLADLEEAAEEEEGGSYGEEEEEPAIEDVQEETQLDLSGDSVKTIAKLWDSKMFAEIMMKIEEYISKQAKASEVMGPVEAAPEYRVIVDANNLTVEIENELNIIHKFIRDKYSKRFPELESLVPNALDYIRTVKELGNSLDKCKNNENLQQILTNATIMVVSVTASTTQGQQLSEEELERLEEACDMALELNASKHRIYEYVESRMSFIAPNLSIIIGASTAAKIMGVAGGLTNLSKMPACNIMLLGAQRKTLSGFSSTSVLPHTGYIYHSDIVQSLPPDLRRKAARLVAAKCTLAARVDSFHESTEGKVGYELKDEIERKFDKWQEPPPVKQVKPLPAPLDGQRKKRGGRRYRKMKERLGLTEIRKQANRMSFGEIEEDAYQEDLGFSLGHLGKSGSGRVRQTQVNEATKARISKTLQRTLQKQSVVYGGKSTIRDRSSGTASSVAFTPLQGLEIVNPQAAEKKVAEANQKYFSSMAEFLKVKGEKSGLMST
Target,log2 fold change [1],log2 fold change [2],log2 fold change [3],log2 fold change [4],log2 fold change [5],log2 fold change [6],log2 fold change [7],log2 fold change [8],log2 fold change [9],log2 fold change [10],log2 fold change [11],log2 fold change [12],log2 fold change [13],log2 fold change [14],log2 fold change [15],log2 fold change [16],log2 fold change [17],log2 fold change [18],log2 fold change [19],log2 fold change [20]
POLR1A (UniProt O95602),0.248,0.075,-0.05,0.063,-0.076,-0.007,0.037,-0.008,0.069,0.078,0.076,-0.017,-0.116,0.125,0.111,-0.03,-0.145,0.08,0.141,-0.151
PFDN1 (UniProt O60925),-0.048,-0.007,0.091,-0.024,-0.042,-0.125,-0.002,0.026,-0.047,0.014,0.018,0.069,0.264,-0.115,0.175,0.029,0.072,0.081,0.018,0.277
PRPF31 (UniProt Q8WWY3),0.07,0.006,-0.028,-0.053,0.081,-0.393,0.003,0.024,0.061,0.139,0.041,0.013,0.181,0.137,0.133,-0.044,0.08,0.159,0.069,-0.029
PITRM1 isoform 2 (UniProt Q5JRX3),-0.097,-0.229 (active),0.124,-0.047,-0.009,-0.026,0.137,0.035,-0.04,-0.032,-0.042,0.01,0.094,-0.023,0.072,0.038,-0.029,0,-0.014,-0.38 (active)
PRKACB isoform 2 (UniProt P22694),-0.045,-0.098,0.021,-0.01,-0.037,0.124,0.015,0.03,-0.018,-0.018,-0.009,-0.145,0.033,-0.039,0.009,-0.091,-0.02,0.047,0.028,-0.043
PSMC2 (UniProt P35998),-0.076,0.049,-0.03,0.033,-0.05,-0.034,-0.051,-0.05,0.059,-0.067,0.011,0.003,-0.087,0.079,-0.061,0.027,0.031,0.014,0.005,0.016
PLCB3 (UniProt Q01970),-0.004,-0.118,0.007,-0.044,-0.05,-0.008,-0.003,0.013,-0.028,0.055,0,-0.07,0.014,0.013,0.019,0.031,0.041,0.034,0.014,-0.078
PELP1 (UniProt Q8IZL8),-0.096,-0.022,0.012,0.012,-0.045,-0.033,-0.002,0.042,0.031,-0.074,-0.006,-0.012,-0.107,-0.024,-0.055,-0.282,-0.012,0.111,0.019,0.004
PRMT7 (UniProt Q9NVM4),-0.174,-0.072,-0.008,-0.004,-0.073,-0.037,0.05,-0.018,0.026,-0.009,0.063,-0.142,0.075,0.083,0.037,0.067,0.01,0.12,0.038,0.065
PTDSS1 (UniProt P48651),-0.015,0.075,0.053,0.124,-0.098,-0.071,0.041,-0.012,0.04,-0.098,-0.029,-0.141,-0.05,0.209,-0.225,-0.039,-0.048,0.105,0.151,-0.326
PHKA1 (UniProt P46020),0.046,0.076,-0.024,-0.518 (active),-0.223,0.265,-0.017,0.034,-0.109,0.049,-0.036,-0.05,-0.048,0.189,-0.074,-0.015,0.279,0.075,0.037,-0.07
QKI (UniProt Q96PU8),-0.004,-0.004,-0.026,-0.032,-0.077,-0.079,0.019,0.011,-0.007,-0.032,-0.057,0.075,0.046,-0.079,0.032,-0.093,0.027,0.034,0,-0.034
PIP4P2 (UniProt Q8N4L2),0.053,-0.383 (active),0.027,0.14,0.022,0.007,0.009,-0.016,0.03,0.061,-0.057,-0.3 (active),0.013,-0.058,0.068,0.017,-0.041,0.013,-0.032,-0.569 (active)
PTRH2 (UniProt Q9Y3E5),0.403 (active),-0.033,0.01,-0.076,-0.009,0.07,0.015,0.001,0.012,-0.005,0.02,0.081,0.061,-0.098,0.051,-0.02,0.001,-0.001,-0.074,0.181
PARP16 isoform 3 (UniProt Q8N5Y8),-0.029,-0.13,0.039,-0.056,-0.075,-0.097,0.011,-0.03,0.071,-0.008,-0.008,0.076,-0.021,0.079,0.048,0.081,-0.007,-0.081,0.072,
